Source: PubChem
Sampled rows, rich in hits. Any-hit rate of the full collection: about 6.6%.
FBA Mtb inh: Mtb FBA enzyme inhibitors, primary screen, biochemical, fluorescence, strain H37Rv. inhibition, % at 1 µM. 2.3% of 360,000 active. purified M. tuberculosis FBA, fluorescence read-out. AID 588726, 2011; in the data active means inhibition above about 27%;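 further: 0% = vehicle and 100% = reference inhibitor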
BoNT A protease: BoNT/A light chain protease inhibitors, primary screen, biochemical, flow cytometry, MLPCN library; inhibition, % at 10 µM; 0.17% of 360,000 active; Botulinum neurotoxin type A light chain protease (Clostridium botulinum A str. ATCC 3502); multiplex microsphere protease substrate cleavage; AID 588499, 2011; in the data active means inhibition above about 30%; inconclusive means no clear call, values can overlap the other calls; further: plate controls were buffer without enzyme for full effect and enzyme alone for no effect
Bead autofluor: flagged as autofluorescent in microsphere protease counterscreen. compound autofluorescence counterscreen, microsphere flow cytometry; stronger effect = higher value. fluorescence intensity (test concentration not listed). 3.1% of 360,000 active; in the data active means fluorescence intensity above about 16000; inconclusive means no clear call, values can overlap the other calls
BoNT-F LC inh: BoNT/F light chain protease inhibitors, primary screen, biochemical, flow cytometry, MLPCN library; Botulinum neurotoxin type F light chain protease (Clostridium botulinum); Multiplex microsphere protease cleavage assay; inhibition, % at 10 µM; 0.22% of 360,000 active; AID 588497, 2011; in the data active means inhibition above about 35%, passing the limit was not always enough; inconclusive means no clear call, values can overlap the other calls; further: plate controls were buffer without enzyme for full effect and enzyme alone for no effect
GDH-TPI counter: GDH-TPI coupling enzyme inhibitors, primary screen, artefact control for M. tuberculosis FBA inhibitor project, biochemical, absorbance, full deck. GDH-TPI coupled enzyme counterscreen, NADH absorbance. inhibition, % at 4.8 µM. 1.2% of 360,000 active. AID 588335, 2011; in the data active means inhibition above about 30%;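 further: 0% = DMSO wells and 100% = wells lacking the enzyme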
Anthrax LF prot: Bacillus anthracis LF protease inhibitors, primary screen, biochemical, multiplex microsphere, MLPCN library | AID 588501, 2011 | Lethal factor (Bacillus anthracis), P15917 | multiplex microsphere protease cleavage assay | 0.12% of 360,000 active | inhibition, % at 10 µM; in the data active means inhibition above about 30%; inconclusive means no clear call, values can overlap the other calls; further: plate controls were buffer without enzyme for full effect and enzyme alone for no effect
Target sequence (P15917 whole entry, looked up): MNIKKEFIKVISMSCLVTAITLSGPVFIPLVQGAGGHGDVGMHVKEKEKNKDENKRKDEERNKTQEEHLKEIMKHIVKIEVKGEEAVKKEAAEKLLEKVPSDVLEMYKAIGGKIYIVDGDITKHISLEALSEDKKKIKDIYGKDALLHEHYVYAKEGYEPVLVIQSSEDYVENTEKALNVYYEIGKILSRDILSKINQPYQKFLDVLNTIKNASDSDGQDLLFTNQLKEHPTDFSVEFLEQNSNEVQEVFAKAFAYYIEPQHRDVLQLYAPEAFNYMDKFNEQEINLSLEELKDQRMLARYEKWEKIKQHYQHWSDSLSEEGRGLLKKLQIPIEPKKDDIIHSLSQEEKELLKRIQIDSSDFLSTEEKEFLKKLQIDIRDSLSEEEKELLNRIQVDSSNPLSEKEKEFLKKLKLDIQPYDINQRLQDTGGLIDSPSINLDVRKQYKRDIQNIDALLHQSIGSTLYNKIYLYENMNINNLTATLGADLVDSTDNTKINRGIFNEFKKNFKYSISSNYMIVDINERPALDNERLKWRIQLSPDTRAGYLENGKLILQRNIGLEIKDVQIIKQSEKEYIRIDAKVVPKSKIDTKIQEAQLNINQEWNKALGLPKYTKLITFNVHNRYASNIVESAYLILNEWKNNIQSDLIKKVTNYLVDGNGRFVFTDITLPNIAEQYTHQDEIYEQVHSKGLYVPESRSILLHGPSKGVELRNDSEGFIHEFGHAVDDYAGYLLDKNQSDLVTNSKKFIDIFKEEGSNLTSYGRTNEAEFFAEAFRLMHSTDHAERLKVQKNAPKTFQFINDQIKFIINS
BoNT-A LC CP1: BoNT/A light chain protease inhibitors, confirmation, biochemical, flow cytometry, cherry pick 1; shares compounds with BoNT-F LC inh; multiplex microsphere protease assay; 3% of 720 active; AID 602139, 2011; inhibition, % at 10 µM; in the data active means inhibition above about 32%
BoNT-F LC CP1: BoNT/F light chain protease inhibitors, confirmation, biochemical, flow cytometry, cherry pick 1. shares compounds with BoNT-F LC inh. multiplex microsphere protease cleavage assay. inhibition, % at 10 µM. 720 tested, under 10 active
Anthrax LF CP1: Bacillus anthracis LF protease inhibitors, confirmation, biochemical, multiplex microsphere, cherry pick 1; multiplex microsphere protease cleavage assay; 720 tested, under 10 active; AID 602142, 2011; shares compounds with BoNT-F LC inh; inhibition, % at 10 µM
* hit, by the source's call; u = inconclusive; x = no result given; + = active, no number. Unless noted, how the calls were made is not given here.

SMILES	FBA Mtb inh	BoNT A protease	Bead autofluor	BoNT-F LC inh	GDH-TPI counter	Anthrax LF prot	BoNT-A LC CP1	BoNT-F LC CP1	Anthrax LF CP1
O=C(Nc1ccccc1C(=O)O)c1cc(S(=O)(=O)Nc2ccccc2)ccc1Cl	1	3	4097	u	-5	-6	0	-5	1
Clc1cccc(Cl)c1-c1noc(CN2CCOCC2)n1	-2	u	4349	u	-3	36*	0	-1	-3
Cc1ccc(C(=O)NCCNC(=O)c2ccco2)cn1	-2	1	4440	-5	-2	0	x	x	x
CC1=NN(C(=O)c2ccc(Cn3cc([N+](=O)[O-])cn3)cc2)C(O)(C(F)(F)F)C1 (configuration not stated)	0	0	2521	-1	4	1	x	x	x
Cc1cc(C(=O)NCc2ccco2)cs1	0	0	9797	-4	0	-1	x	x	x
CC(C)(C)c1ccc(C(=O)Nc2ccc(NC(=O)C(=O)O)cc2)o1	3	0	4385	-1	3	-7	x	x	x
Cc1cc2c(sc3c(C)ccc(C)c32)c(C)n1	1	-2	3844	u	-7	29	-1	-2	-3
CCCC(=O)N1CCc2cc(OC)c(OC)cc2C1c1cc2cc3c(cc2[nH]c1=O)OCO3 (configuration not stated)	9	0	10150	-3	7	0	x	x	x
Nc1c(C(=O)NCC2CCCO2)c2nc3ccccc3nc2n1/N=C/c1ccncc1 (configuration not stated)	1	-2	4652	-7	1	-8	x	x	x
Clc1ccccc1-c1ncc2ccccn12	21	29	4716	1	-1	22	2	8	1
COCCNCC(=O)N1CCCCCC1	2	0	4193	2	-1	0	x	x	x
Cc1cccc(C)c1-n1nnnc1C1c2ccccc2C(=O)N1CCc1ccc(O)cc1 (configuration not stated)	x	0	4295	6	x	-6	x	x	x
CCC(C)(C)n1nnnc1C(c1cc2cccc(C)c2[nH]c1=O)N1CCCC1 (configuration not stated)	2	u	23337*	4	9	3	0	0	-4
COc1ccc(CC(=O)NCc2ccc3c(c2)cc(C)n3C)cc1OC	2	51*	2746	-25	4	10	2	-8	-4
COc1cccc(NC(=O)CN(C)C(=O)CCC(=O)c2cc(C)sc2C)c1	2	68*	4033	u	-7	-2	0	-6	0
CCOC(=O)N1CCN(C(=O)c2ccc(C)c(S(=O)(=O)Nc3ccccc3)c2)CC1	0	1	3457	34*	13	-2	0	-3	1
CCOC(=O)C(O)(c1ccc(N(CC)S(=O)(=O)c2ccc(C)cc2)cc1)C(F)(F)F (configuration not stated)	1	8	6229	70*	1	-1	2	-3	-3
COc1ccc(S(=O)(=O)NCC2CCCO2)cc1Cl (configuration not stated)	0	-1	2925	35*	5	-12	-1	-4	-2
Cc1cccc(N(CC(=O)N2CCCCCC2)S(C)(=O)=O)c1C	2	-2	3213	36*	0	-24	0	2	6
COc1ccc(C(CNC(=O)c2cccc(S(=O)(=O)Nc3ccccc3OC)c2)N2CCCC2)cc1 (configuration not stated)	3	1	11267	37*	4	4	-10	-2	-4
NS(=O)(=O)c1ccc(NC(=O)CCC(=O)c2ccc(Cl)s2)cc1	-2	0	5302	-3	-2	-1	x	x	x
Cc1cc(S(=O)(=O)NC(C)C)ccc1OCC(=O)N1CCN(Cc2ccc3c(c2)OCO3)CC1	2	1	6991	-6	4	-2	x	x	x
CCC(C)Sc1ccc(-c2nc3ccc(Cl)cn3c2NCc2ccccc2)cc1 (configuration not stated)	2	0	3813	-2	12	-2	x	x	x
Cc1ccc(Cl)cc1N1CCN(C(=O)c2ccc3c(c2)CCN3S(C)(=O)=O)CC1	8	1	4074	3	9	-7	x	x	x
CCOC(=O)CC(=O)CSc1ncc(C(=O)OCC)c(N)n1	6	1	6848	134*	4	50*	2	5	3
SMILES	FBA Mtb inh	BoNT A protease	Bead autofluor	BoNT-F LC inh	GDH-TPI counter	Anthrax LF prot	BoNT-A LC CP1	BoNT-F LC CP1	Anthrax LF CP1
Cc1ccc(NS(=O)(=O)c2ccc(Cl)c(C(=O)Nc3cccc(C(=O)O)c3)c2)cc1	2	-3	4199	u	-5	-4	-1	-3	-2
O=C(Nc1cnn(Cc2ccccc2)c1)c1cc2nc(-c3ccco3)cc(C(F)(F)F)n2n1	2	0	3153	6	15	1	-1	-1	0
C=CCn1cnc2c(oc3ccccc32)c1=O	3	3	3046	7	4	35*	-2	-3	-3
O=C(OC1CCN(c2ncc(C(F)(F)F)cc2Cl)CC1)c1cccc(C(F)(F)F)c1	0	0	6345	1	-2	-10	x	x	x
Cc1ccc2nc3c(c(C(=O)OCC(=O)NC4CCS(=O)(=O)C4)c2c1)CCCC3 (configuration not stated)	13	-3	3479	-10	2	-2	x	x	x
C[C@]12CCC(=O)CC1=CCC1C3CC=C(C#N)[C@@]3(C)CC[C@@]12O (some centres not stated)	3	-2	4748	5	6	4	x	x	x
COCc1cc(CN2CCCC(C(=O)c3cccc(C(F)(F)F)c3)C2)ccc1OC (configuration not stated)	-2	4	3106	43*	12	-2	-2	0	-3
Cc1ccccc1C(=O)N(C)[C@H]1C[C@H]2c3[nH]c4ccccc4c3CCN2C(=O)[C@H]1[C@H](C)O	7	1	3522	4	-5	-4	x	x	x
CC(C)C(NC(=O)c1ccc(C(C)(C)C)cc1)C(=O)N1CCC(C(N)=O)CC1 (configuration not stated)	-1	-1	3826	2	3	-3	x	x	x
Cc1onc(-c2ccccc2)c1CNS(=O)(=O)c1ccccc1[N+](=O)[O-]	1	-3	3561	u	-2	-13	x	x	x
